NTR1 ag: agonists of human NTR1, primary screen, imaging, U2OS cells, beta-arrestin-GFP, high content; actives 0.17% (n = 330,000); activation, % at 20 µM; NTR1-U2OS beta-arrestin-GFP spot imaging, agonist mode; Neurotensin receptor type 1 (Homo sapiens), P30989;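 active means activation at or above 40% of the spot to cytoplasm intensity ratio, with at least 20 cells analyzed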;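 further: 0% = DMSO without peptide and 100% = 100 nM NTR1 peptide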
H9c2 protect: cardioprotection against H2O2-induced cell death, primary screen, uHTS, H9c2 cells, ATPLite luminescence. H9c2 cardiomyocytes, H2O2 injury protection, 2 h. protection from H2O2 cell death, % at 20 µM. actives 0.63% (n = 360,000);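 active means compounds giving at least 50% protection of heart cells from peroxide-induced death in the single-dose screen, raw or plate-pattern-corrected value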;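 further: 0% = DMSO wells with peroxide and 100% = DMSO wells without peroxide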
SUMO HTRF inh: inhibitors of in vitro SUMOylation cascade, primary screen, biochemical, HTRF, uHTS. SUMO-conjugating enzyme UBC9 (Homo sapiens), P63279. HTRF SUMOylation assay, SAE1/SAE2 + UBC9. inhibition, % at 35 µM. actives 0.36% (n = 290,000). AID 2006, 2009; in the data active means inhibition above about 50%, passing the limit was not always enough
Target sequence (P63279 whole entry, looked up): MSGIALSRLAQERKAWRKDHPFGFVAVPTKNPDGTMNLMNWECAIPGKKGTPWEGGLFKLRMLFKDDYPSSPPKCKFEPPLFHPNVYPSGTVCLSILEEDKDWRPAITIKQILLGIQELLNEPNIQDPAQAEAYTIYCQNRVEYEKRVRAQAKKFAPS
ALR H2O2 inh: inhibitors of human ALR sulfhydryl oxidase, primary screen, biochemical, H2O2 detection, HRP-luminol luminescence, single point; FAD-linked sulfhydryl oxidase ALR (Homo sapiens), P55789; purified ALR, DTT oxidation; inhibition, % (no concentration beside the values); actives 3.8% (n = 290,000); AID 485317, 2010;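 active means mean replicate inhibition above about 79%, with every replicate also reaching it, limit read from the data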
Target sequence (P55789 whole entry, looked up): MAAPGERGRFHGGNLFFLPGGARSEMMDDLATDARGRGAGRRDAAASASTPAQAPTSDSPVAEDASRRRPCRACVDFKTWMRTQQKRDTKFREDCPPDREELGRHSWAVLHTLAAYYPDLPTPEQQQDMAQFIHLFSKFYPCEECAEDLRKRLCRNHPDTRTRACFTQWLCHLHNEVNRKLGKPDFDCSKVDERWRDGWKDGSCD
NTR1 ag confirm: NTR1 agonists, single-dose retest, confirmation, imaging, U2OS cells, beta-arrestin-GFP, single concentration; shares compounds with NTR1 ag; NTR1-U2OS beta-arrestin-GFP translocation imaging; activation, % at 20 µM; actives 38% (n = 480);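 active means mean activation at 20 µM of at least 40%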;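 further: 0% = DMSO without peptide and 100% = 100 nM NTR1 peptide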
* = called active by the depositor; nt = not tested or not shown. A selection: hits, their analogues and other compounds. The true share with any hit is near 3.9%.

SMILES	NTR1 ag	H9c2 protect	SUMO HTRF inh	ALR H2O2 inh	NTR1 ag confirm
Cc1ccc(S(=O)(=O)N2CCN(S(=O)(=O)N3CCCCC3)CC2)cc1C	0	-11	14	3	nt
O=C(Cc1ccccc1)NCCc1c[nH]c2ccccc12	1	2	-3	-2	nt
COc1ccc(/C(N)=N/O)cc1O	1	2	-2	nt	nt
Cc1ccc2c(c1)c1c(n2CC(O)CNC2CCCCC2)CCCC1 (stereo not given)	42*	-49	1	99*	53*
Cc1cc(C)cc(OCC(O)CN2CCC(CN3C(=O)c4cccc5cccc(c45)C3=O)CC2)c1 (stereo not given)	48*	-18	nt	-6	58*
Cc1ccc(OCCN2CCN(c3nc(NCc4ccco4)c4ccccc4n3)CC2)cc1	50*	-10	-39	-35	32
CCn1c2ccccc2c2cc(NC(=O)C(C)C)ccc21	8	4	17	1	nt
CN(C)c1ccc(-n2cccc2/C=C/[N+](=O)[O-])cc1	63*	-1	7	70	66*
C[C@@H](NC(=O)c1[nH]cnc1C(=O)Nc1ccc(Cl)cc1)c1ccccc1	44*	5	nt	-3	54*
CCOc1cccc(-c2c(C(=O)N/N=C(\C)c3ccncc3)nnn2-c2nonc2N)c1	2	10	7	-1	nt
Cc1ccc(NS(=O)(=O)c2ccc(Cl)c(NC(=S)NC(=O)C3CCCCC3)c2)cc1Cl	55*	-22	-28	2	17
C/C(CC(=O)Nc1cccc(Cl)c1)=N\NC(=O)Cc1ccc(Cl)cc1	-2	1	29	nt	nt
COc1ccc(C(O)C(CC(=O)NCCCOC(C)C)C(=O)NCCCOC(C)C)cc1OC (stereo not given)	0	-5	-25	-2	nt
Cc1ccc(S(=O)(=O)N(CCCO)CC(O)CON=C2c3ccccc3-c3ccccc32)cc1 (stereo not given)	47*	-16	-13	-5	22
O=C(/C=C\c1ccccc1OC(=O)c1ccccc1F)c1cc2ccccc2o1	67*	-21	-12	5	74*
CCCCCOC(=O)C1=C(C)Nc2nnnn2C1c1ccccc1Cl (stereo not given)	58*	-5	-1	-7	14
CCOC(=O)c1c(NC(=S)Nc2ccccc2)sc2c1CCCCC2	14	-10	-1	5	nt
COc1ccc(-n2nc(C(=O)c3cccs3)cc(-c3nc4ccccc4[nH]3)c2=N)cc1	76*	-1	8	nt	13
CCCCC/C(=N\NC(=O)CCC(=O)NCc1ccccc1)c1ccccc1	4	-8	-5	1	nt
Cc1cc2c(N=NC(=O)C3CC3c3ccccc3)c(O)[nH]c2cc1Br (stereo not given)	42*	28	0	-3	26
O=C(Nc1ccc(Cl)cc1)c1nc[nH]c1C(=O)NCc1ccccc1	50*	8	nt	4	18
CCOc1ncccc1C(=O)Nc1cc(S(=O)(=O)N2CCOCC2)ccc1N1CCCC1	-1	-3	23	1	nt
O=C(O)c1cccc(Nc2nc(-c3ccccc3)nc3ccccc23)c1	0	3	-3	13	nt
Cc1cccc(OC(C)C(=O)Nc2cc(Cl)ccc2-n2cncn2)c1 (stereo not given)	2	-3	nt	2	nt
N#CCCn1c(=S)[nH]c2ccccc21	1	-4	8	28	nt
CCOC(=O)C1CCCN(C(=O)c2ccc(Cl)c(S(=O)(=O)N3CCc4ccccc43)c2)C1 (stereo not given)	nt	-1	nt	nt	nt
Cc1cccc(NC(=O)c2nc[nH]c2C(=O)N[C@@H](Cc2ccccc2)C(=O)OC(C)(C)C)c1	51*	-4	-54	-3	53*
COc1cccc(CNc2ccc(S(N)(=O)=O)cc2)c1OCc1ccccc1F	-2	-8	-10	0	nt
Cc1ccc(CSc2ccc(-c3ccco3)nn2)cc1	0	-9	8	49	nt
O=C(Nc1ccc(N2CCN(C(=O)c3ccccc3)CC2)cc1)c1cc2ccccc2o1	64*	36	37	0	86*

Compound activity deposited in PubChem by several laboratories.
